B2AR arrestin = agonists driving beta-arrestin recruitment to human beta2-adrenergic receptor | 0.02% of 330,000 active | P07550 | AID 492947 | Potency, µM (highest dose often 46.1 µM), actives largely listed as activators | beta-arrestin recruitment to beta2AR, cell-based reporter; note: nearly all actives have a fitted effect of over 65% in size
RXFP1 antagonist = blocks the human relaxin receptor RXFP1; HEK293-RXFP1, relaxin-stimulated cAMP HTRF, 30 min; stronger effect = lower value; activity change, negative = inhibition, % at 57.5 µM; 0.59% of 350,000 active;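 active = activity change of -60% or lower, but not beyond a set lower limit; inconclusive = change between -60% and -40%, or beyond the set limit; inactive = change above -40%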
Target sequence (Q9HBX9 whole entry, looked up): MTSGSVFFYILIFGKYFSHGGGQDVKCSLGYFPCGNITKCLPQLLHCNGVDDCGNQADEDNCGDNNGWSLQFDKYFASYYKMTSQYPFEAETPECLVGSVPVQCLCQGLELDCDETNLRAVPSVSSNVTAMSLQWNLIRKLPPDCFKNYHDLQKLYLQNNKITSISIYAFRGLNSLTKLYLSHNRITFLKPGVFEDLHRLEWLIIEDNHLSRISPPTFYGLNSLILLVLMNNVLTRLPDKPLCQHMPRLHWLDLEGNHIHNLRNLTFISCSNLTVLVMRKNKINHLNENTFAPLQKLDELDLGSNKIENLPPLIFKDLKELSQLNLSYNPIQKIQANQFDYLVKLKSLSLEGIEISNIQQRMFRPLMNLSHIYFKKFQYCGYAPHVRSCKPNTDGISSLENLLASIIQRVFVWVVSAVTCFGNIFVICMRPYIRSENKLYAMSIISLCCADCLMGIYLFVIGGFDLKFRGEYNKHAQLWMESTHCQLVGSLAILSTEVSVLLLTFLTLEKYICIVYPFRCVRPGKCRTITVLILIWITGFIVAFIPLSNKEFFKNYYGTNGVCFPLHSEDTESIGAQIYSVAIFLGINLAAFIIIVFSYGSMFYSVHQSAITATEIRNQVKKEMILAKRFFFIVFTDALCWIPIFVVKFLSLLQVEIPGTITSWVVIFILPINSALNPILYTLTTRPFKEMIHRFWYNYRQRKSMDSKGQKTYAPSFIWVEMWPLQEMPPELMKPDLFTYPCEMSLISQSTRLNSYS
RXFP1 agonist = RXFP1 (human) receptor agonism | Q9HBX9 | HEK293T-RXFP1 cAMP TR-FRET, 30 min; response scale: percent of porcine relaxin response, buffer zero | Potency, µM (highest dose often 57.5 µM), hits mostly activators | 0.3% of 370,000 active | AID 2676; note: nearly all actives have a fitted effect of over 60% in size
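cAMP rise read by TR-FRET after 30 min, 37C compound exposure (up to 58 uM) in RXFP1-transfected HEK293 cells with Ro 20174 present. EC50 from Hill-equation fits, with 29 nM porcine relaxin as 100% and buffer as basal.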
Chronic BCR inh = blocks chronic active B-cell receptor signaling; ABC-DLBCL IkBa-CBG/CBR reporter, luminescence ratio, 4 h; Potency, µM (series often up to 46.1 µM), hits mostly inhibitors; 0.05% of 340,000 active; active = well fitted inhibition curve with a large enough effect in the signal ratio, with a control signal flat, not every such curve was filed as active; inconclusive = small, poorly fitted or top-dose-only effect, or effect the other way, or a change in a side signal; the % refers to the signal ratio
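Concentration-response series (up to 46 uM) were applied to TMD8 dual-reporter cells for 4 h at 37C with doxycycline. Green/red ratio, after filter-overlap correction, defined %Activity; red signal alone was normalised to basal cells and zero luminescence.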
Numbers stand for hits; - = inactive; ? = inconclusive; . = not tested or not shown. Only some compounds are listed: those with a hit (about 0.59% of all), similar ones and a draw of the others. Unless noted, calls come from the whole dose curve; as a rule, active = well fitted activation curve with a large enough effect; inconclusive = small, poorly fitted or top-dose-only effect; inactive = flat fitted curve, though single readings scatter.

SMILES	B2AR arrestin	RXFP1 antagonist	RXFP1 agonist	Chronic BCR inh
CC1(C)Oc2cc(N)c([N+](=O)[O-])cc2O1	-	-	-	-
COc1ccccc1N1CCN(c2ccnc3cc(Cl)ccc23)CC1	-	-	-	20µM
CC(C)(C)c1ccc(C(=O)CCCCl)cc1	.	-	.	.
CC(=O)N(C)c1ccc(N=Cc2cc3c(cc2[N+](=O)[O-])OCO3)cc1	.	-	.	.
CCCCn1c(=O)c2oc3ccccc3c2n(Cc2ccc(OC)cc2)c1=O	.	-	-	.
O=C(NCc1n[nH]c(=S)n1-c1ccc(Cl)c(Cl)c1)c1ccc(S(=O)(=O)N2CCCCC2)cc1	-	-60	-	-
CCS(=O)(=O)c1ncc(Cl)c(C(=O)Nc2ccccc2)n1	.	-87.6	-	.
CC(NC(=O)/C(C#N)=C/c1cccs1)c1ccccc1 (stereo not given)	-	-	-	?
CCOC(=O)c1sc(=NC(=O)c2ccc(S(=O)(=O)N(C)c3ccccc3)cc2)n(C)c1C	-	-	3.98µM	?
CCc1ccc(C(=O)c2cn(CC(=O)Nc3ccc4c(c3)OCCO4)c3ccc(CC)cc3c2=O)cc1	.	.	-	.
COc1cc(/C=C2\CC/C(=C\c3cc(OC)c(OC)c(OC)c3)C2=O)cc(OC)c1OC	-	-	-	-
COc1ccc(C)cc1NC(=O)c1cc2c(s1)-c1ccccc1SC2	.	-	-	.
Cc1cc(C)c(NC(=O)Cn2c(=O)n(CCC(=O)NCc3ccccc3Cl)c(=O)c3sccc32)c(C)c1	.	-	?	.
CC(C)CC(C)c1cc(N)nc2nc3ccccc3n12 (stereo not given)	-	-61	-	?
CC(=O)OCCNc1cc(Sc2nc3ccccc3[nH]2)c2nonc2c1[N+](=O)[O-]	-	-77.7	-	?
CCN(C(=O)COC(=O)CSc1ccc([N+](=O)[O-])cc1)C1CCS(=O)(=O)C1 (stereo not given)	-	-	-	-
COc1cc(/C=N/NC(=O)c2ccccc2)ccc1O	-	-	-	?
COc1ccc(-n2nnc3c(=O)n(CC(=O)NCC4CCCO4)cnc32)cc1 (stereo not given)	-	-	11.2µM	-
CC(C)NC(=O)/C(C#N)=C/c1cccc(NC(=O)c2ccccc2Cl)c1	-	-63	-	?
COc1cccc(N2CCN(C(=O)CCCCCNc3nc(=S)[nH]c4ccccc34)CC2)c1	-	-89.8	-	-
COc1ccc(C(CCNCc2ccccc2)c2ccc(F)cc2)cc1 (stereo not given)	-	-	-	-
COc1ccccc1NC(=O)c1nc(S(=O)(=O)Cc2ccccc2)ncc1Cl	-	?	-	?
Oc1ccc(C=NNC(=S)Nc2ccc(F)cc2)c(O)c1	.	-64.4	.	.
CCc1ccc(NC2=NCC(c3ccccc3)S2)cc1 (stereo not given)	-	-69	-	-
O=[N+]([O-])c1cc([N+](=O)[O-])c2oc(-c3ccccc3)c(Br)c2c1O	-	-113.0	-	?
SMILES	B2AR arrestin	RXFP1 antagonist	RXFP1 agonist	Chronic BCR inh
CN(C(=O)COC(=O)CSc1ccc([N+](=O)[O-])cc1)C1CCS(=O)(=O)C1 (stereo not given)	-	-101	-	-
CC(C)(C)OC(=O)N[C@@H](Cc1ccccc1)c1nnc(S(=O)(=O)Cc2cccc(F)c2)o1	-	-119.0	-	?
CC1(C)CC(=O)C2=C(C1)c1c(ccc3ccccc13)NC2c1cc([N+](=O)[O-])cc([N+](=O)[O-])c1O (stereo not given)	-	-72.3	-	-
Cc1cc(C)cc(N2C(=O)c3nccnc3C2=O)c1	-	.	-	-
CC1=NN(C(N)=S)C(=O)C1N=Nc1c(Br)cc(Br)cc1Br (stereo not given)	-	-64	-	-
CCOc1ccccc1N=NC1C(=O)N(C(N)=S)N=C1C (stereo not given)	1.1µM	-	-	?
O=C(CCCn1c(=S)[nH]c2cc3c(cc2c1=O)OCO3)N1CCN(c2ccccn2)CC1	-	?	-	-
CCCCCCCCC[n+]1cccc2c3ccccc3ccc21	-	-60	-	?
C/C(=N\NC(=O)c1c(C)nc2ccccn12)c1ccc(N2CCOCC2)cc1	-	-	14µM	-
CC(C)CCn1c(SCc2cccc(F)c2)nc2ccsc2c1=O	.	-76.5	-	?
COc1ccccc1-c1cc2nc(C)c(CCC(=O)NCc3cccc(Cl)c3)c(C)n2n1	.	.	-	.
COc1ccc(NC(=O)/C(Cl)=C(/Cl)S(=O)Cc2ccccc2)cn1 (stereo not given)	?	-72	-	?
Cc1ccc(C(=O)NCC(c2cccnc2)N2CCc3ccccc3C2)cc1C (stereo not given)	.	-	-	.
O=C(Oc1c(CN2CCOCC2)cc(Cl)c2cccnc12)c1ccccc1	?	-	-	?

Assay outcomes from PubChem.
